According to PubChem BioAssay AID463173 (ICCB-Longwood Screening Facility, Harvard Medical School, 2010):
Among all 52,000 compounds or so, about 4,300 (8.3%) were called active. Many of the other results were omitted from the sample, so actives are more common in it than they were. A number with no mark means an inactive call. Cut-off read from the data, not from the text of the source: active = survival mostly below about 52% (no sharp cut-off); inactive = mostly above about 56%.

Test system: DeltatarO mutant
Test: S. aureus survival, RN4220 and DeltatarO strains – OD600, teichoic acid synthesis inhibitors, primary screen (AID 463173)
Conditions: S. aureus RN4220 wild type/DeltatarO growth, OD600, 18 h, stronger effect = lower value, screened at 18.75 µg/mL (by protocol)

| Compound | survival |
| --- | --- |
| CN1C(=O)/C(=C/C=C2/Sc3ccccc3N2CCO)SC1=S | 108% |
| O=C(NCCc1ccc(Cl)cc1)c1cnc2sc(N3CCOCC3)nn2c1=O | 77% |
| CCCCNc1oc(-c2ccc(COc3ccccc3C)o2)nc1C#N | 112% |
| NC(=O)C1CCN(S(=O)(=O)c2ccc(N3CCCCS3(=O)=O)cc2)CC1 | 116% |
| O=C(Nc1ccc(F)cc1)C1CCN(S(=O)(=O)c2ccc3c(c2)CCCN3C(=O)C2CCC2)CC1 | 73% |
| CCc1ccccc1N(CC(=O)N1CCc2ccccc2C1)S(C)(=O)=O | 96% |
| N#Cc1nc(-c2ccc(COc3ccccc3)o2)oc1NCc1cccnc1 | 44% (active) |
| CCN(CC)CCNC(=O)c1sc2nc3n(c(=O)c2c1C)CCCCC3 | 53% |
| CCOC(=O)COc1ccc(C)cc1C(=O)c1ccn2nc(-c3ccc(F)cc3)cc2n1 | 69% |
| O=C(NC12CC3CC(CC(C3)C1)C2)c1ccco1 | 72% |
| CC(C)OC(=O)c1cccc(NC(=O)Cn2nnc3sc4c(c3c2=O)CCCC4)c1 | 75% |
| N=c1n(CCO)c2ccccc2n1CCOc1ccc(F)cc1 | 40% (active) |
| CN(C)C(=O)CSc1n[nH]c(-c2ccccc2)n1 | 103% |
| CCOc1ccccc1NC(=O)c1c(NC(=O)c2ccccc2C)sc2c1CCC(C)C2 (stereo not given) | 65% |
| O=C(Nc1ccc(F)c(F)c1)c1cc(S(=O)(=O)NC2CCCC2)ccc1F | 118% |
| COC(=O)c1cccc(NC(=O)Nc2cc(C(=O)NCc3cccc(F)c3)ccc2N2CCCC2)c1 | 91% |
| OCc1cnc(SCc2ccccc2F)n1Cc1ccc(F)cc1 | 87% |
| COc1ccc(NC(=O)CSc2nc3cc(OC)c(OC)cc3c3nc(-c4ccccc4)nn23)cc1Cl | 123% |
| Cc1cc(=O)oc2cc(OCC(=O)NCc3ccco3)ccc12 | 74% |
| COCCNC(=O)CSc1nc(-c2ccccc2)[nH]c1-c1ccc(OC)cc1 | 80% |
| N#C/C(=C\c1ccc(Cl)cc1)c1nc2ccccc2[nH]1 | 57% |
| COc1ccc(C(=O)Nc2cccc(-c3cn4ccsc4n3)c2)c(OC)c1 | 70% |
| CC(=O)Nc1ccc(OCC(O)CN2CCN(c3ccc(C)c(Cl)c3)CC2)cc1 (stereo not given) | 76% |
| Cc1ccccc1C(=O)Nc1nnc(S(=O)(=O)N(C)c2ccc(Cl)cc2)s1 | 30% (active) |

| Compound | survival |
| --- | --- |
| Cc1ccccc1CNC(=O)c1ccc2nc(SCc3ccc(F)cc3)n(C)c2c1 | 60% |
| CCN1c2ccccc2-c2nc(SCC(=O)Nc3cccc(C)c3C)ncc2S1(=O)=O | 101% |
| COc1ccc(-c2nc(S(=O)(=O)c3ccc(C)cc3)c(N3CCCCC3)o2)cc1 | 54% |
| COC(=O)c1c(-c2ccc(Cl)cc2)noc1N1CCN(c2ccc(C(C)=O)cc2)CC1 | 81% |
| CC(C)CCNC(=O)c1cc2sccc2n1Cc1ccc(F)cc1 | 87% |
| COc1ccccc1NC(=O)c1oc2ccccc2c1NC(=O)C1CCCCC1 | 43% (active) |
| COc1ccccc1NC(=O)CSc1nc(-c2ccccc2F)nc2cc(=O)[nH]n12 | 71% |
| Cc1cc(C)cc(NS(=O)(=O)c2ccc3c(c2)NC(=O)C(C)S3)c1 (stereo not given) | 11% (active) |
| Cc1cccc(C)c1NC(=O)c1ccc2c(c1)nnn2C1CCCC1 | -5% (active) |
| COc1ccc(N2CCN(C(=O)CSc3c4c(nc5ccc(Cl)cc35)CCCC4)CC2)cc1 | 35% (active) |
| CCC1=Nc2cc(C(=O)NCc3ccc(C)cc3)ccc2Sc2ccc(C)cc21 | 78% |
| CCOC(=O)c1ccc2c(c1)[C@@H]1C=CC[C@@H]1[C@H](c1cccc(OC)c1OC)N2 | -10% (active) |
| Cc1ccc2c(Sc3ccc(Cl)cc3)c(C(=O)N3CCCCC3)[nH]c2c1 | 85% |
| COc1ccc(C(=O)NCC(c2cccnc2)N2CCc3ccccc32)cc1 (stereo not given) | 46% (active) |
| Cc1ccc(C(=O)Nc2ccc(C(=O)OCc3cc(=O)n4ccsc4n3)cc2)cc1 | 72% |
| Cc1ccc(-c2nc(S(=O)(=O)c3ccc(Cl)cc3)c(N3CCCCC3)o2)cc1 | 11% (active) |
| CCOc1ccc(S(=O)(=O)NCC(c2ccc(N(C)C)cc2)N2CCCC2)cc1 (stereo not given) | 107% |
| O=c1c2cnn(-c3ccc(F)cc3)c2ncn1Cc1ccccc1Cl | 100% |
| CCCc1ccc(OCc2ccc(C(=O)Nc3ccccc3C(=O)OC)o2)cc1 | -2% (active) |
| CCCCOc1ccc(C2C(C(=O)Nc3ccccc3OC)=C(C)Nc3nnnn32)cc1OC (stereo not given) | 85% |
| Cc1ccc(NC(=O)c2cc(-c3ccc(Br)s3)nc3ccccc23)cc1F | 59% |
| O=C(c1ccc2c(Cl)c3c(nc2c1)CCCC3)N1CCN(c2ccccc2)CC1 | 20% (active) |
| CN(C)c1ccc(CNC(=O)c2ccc(Cn3c(=O)c4cccn4c4cccnc43)cc2)cc1 | 60% |
| N#CC(C#N)=C(N)/C(C#N)=C/c1cccs1 | 81% |

| Compound | survival |
| --- | --- |
| O=C1Nc2ccc(S(=O)(=O)Nc3ccccc3O)c3cccc1c23 | 62% |
| O=C(COc1ccccc1)Nc1nnc2n1CCS2 | 86% |
| Cc1ccc2oc(C(=O)N3CCC(c4nc5ccccc5s4)CC3)c(C)c2c1 | 52% |
| CCC(C)NC(=O)CCCc1nnc2n(CC(C)C)c(=O)c3sccc3n12 (stereo not given) | 94% |
| O=C1N(CN2CCCCC2)c2ccccc2C12OCCCCO2 | 94% |
| CCCSCCCNC(=O)CN1C(=O)COc2ccc(S(=O)(=O)N3CCCCCC3)cc21 | 62% (active) |
| COc1cc(CNC(=O)c2sc3ncccc3c2-n2cccc2)cc(OC)c1OC | 118% |
| Cc1nc2ccccn2c(=O)c1NC(=O)c1ccc(F)c(F)c1 | 99% |
| CC1=CCC2C(=O)N(C3CCCCC3)C(=O)C2C1 (stereo not given) | 79% |
| CC1CCc2c(sc(NC(=O)c3cc4nc(-c5ccc(Cl)cc5)cc(C(F)(F)F)n4n3)c2C#N)C1 (stereo not given) | 91% |
| Cc1ccc2nc(-c3ccc(Cl)c(NC(=O)COc4ccc([N+](=O)[O-])cc4)c3)oc2c1 | 54% |
| COc1ccc(CCNC(=O)CCCn2c(SCC(N)=O)nc3cc4c(cc3c2=O)OCO4)cc1OC | 72% |
| CCOc1ccc(NC(=O)c2cc(=O)c3ccc(C)c(C)c3o2)cc1 | 60% |
| COc1ccc(NC(=O)C2CCCN2S(=O)(=O)c2ccc3nc(-c4ccccc4)[nH]c3c2)cc1 (stereo not given) | 77% |
| Cc1ccccc1NC(=O)c1sc2nc(-c3cc4ccccc4oc3=O)[nH]c(=O)c2c1C | 52% |
| Cc1cn2c(=O)cc(COc3ccc(Cl)cc3)nc2s1 | 53% |
| Cc1ccc(-c2onc(C)c2C)cc1S(=O)(=O)NCc1ccc(N(C)C)cc1 | -2% (active) |
| O=C(N=Nc1c(O)[nH]c2ccccc12)C1C2CCCCC21 (stereo not given) | 95% |
| C=C(C)Cn1c(SCC(=O)Nc2cccc(Cl)c2)nc2sc3c(c2c1=O)CCCC3 | 126% |
| CCCOc1ccc(C(=O)Nc2ccc3oc(-c4ccncc4)nc3c2)cc1 | 62% |
| O=C(O)c1ccc(-n2c(/C=C\c3ccc(O)cc3)nc3ccccc3c2=O)cc1 | 58% (active) |
| COc1cccc(NS(=O)(=O)c2ccc3[nH]cc(C(=O)N4CCCCCC4)c(=O)c3c2)c1 | 124% |
| C=C(C)CSc1nc2sc3c(c2c(=O)n1Cc1ccccc1)CC(C)(CC)OC3 (stereo not given) | 42% (active) |
| CCN1c2ccccc2-c2nc(SCC(=O)NCc3ccccc3)ncc2S1(=O)=O | 93% |

| Compound | survival |
| --- | --- |
| Cc1nnc(SCC(=O)Nc2ccc(N(C)C)cc2)[nH]c1=O | 77% |
| CCOC(=O)c1cc(-c2ccccc2)n(-c2cccc(C(=O)Nc3ccc(OCC)cc3)c2)c1C | 37% (active) |
| COc1cc(NC(=O)CCc2nc3cccnc3n2Cc2cccs2)cc(OC)c1OC | 78% |
| O=C(NCCCN1CCN(c2ccc(F)cc2)CC1)c1sc2ncccc2c1-n1cccc1 | 37% (active) |
| CCOc1ccc(N2CC(c3nc4ccccc4n3CCCCOc3ccc(OC)cc3)CC2=O)cc1 (stereo not given) | 55% |
| Cc1ccc2nc(NC(=O)c3cc(=O)c4cc(C)c(C)cc4o3)sc2c1 | 54% |
| CCc1cc(=O)[nH]c(SCc2nc(-c3ccc(C(F)(F)F)cc3)no2)n1 | 32% (active) |
| CCc1ccc(-n2c(CCC(=O)O)ccc2-c2cccs2)cc1 | 52% |
| COc1ccc(CNC(=O)c2cc(-c3ccc(Br)s3)nc3ccccc23)cc1 | 77% |
| COc1ccc(-c2cc(C(=O)NCc3ccccc3)c3c(-c4ccccc4)[nH]nc3n2)cc1 | 93% |
| COC(=O)c1ccc(Cn2nnc3sc4c(c3c2=O)CCCC4)cc1 | 74% |
| CCc1ccc2occ(CC(=O)Nc3c(C(=O)Nc4ccc(OC)cc4)oc4ccccc34)c2c1 | 84% |
| COc1cccc(C(=O)Nc2ccc(C(=O)OCc3cc(=O)n4nc(C5CC5)sc4n3)cc2)c1 | 79% |
| Cc1ccc(C(C)C)c(OCC(=O)Nc2cccc(NC(=O)c3ccco3)c2)c1 | 10% (active) |
| Cc1cccc(-n2ncc3c(N4CCCC(C)C4)ncnc32)c1 (stereo not given) | 84% |
| COc1ccc(C(=O)Nc2ccccc2C(=O)OCc2cc(=O)n3c4c(sc3n2)CCCC4)cc1 | 72% |
| COc1ccc(Nc2c(-c3ccc(C)o3)nc3ccc(Cl)cn23)cc1 | 65% |
| CCN(CC)S(=O)(=O)c1ccc2c(c1)N(CC(=O)N1CCN(c3ccc(F)cc3)CC1)C(=O)CO2 | 94% |
| COc1ccc(C(=O)NC(c2ccccc2Cl)c2cc(Cl)c3cccnc3c2O)cc1 (stereo not given) | 92% |
| COc1ccc(CNC(=O)c2ccc3c(c2)CCN3S(=O)(=O)c2ccc(Cl)cc2)cc1 | 62% |
| CCOc1ccc(NC(=O)CN2C(=O)COc3ccc(S(=O)(=O)NC4CCCC4)cc32)cc1 | 73% |
| CC(C)CC(C(=O)NCC1CCN(Cc2ccc(F)cc2)CC1)N1Cc2ccccc2C1=O (stereo not given) | 94% |
| CCc1ccccc1Nc1cc(C(=O)NCc2ccc(C)cc2)c2ccccc2n1 | 69% |
